# Laboratory results reported in the supplement of paper PMC8728848.
# This is one part of a sample in which the strongest signals are shown more often than they occur.
# B1: BC2LB (Burholderia cenocepacia), B4EH85_BURCJ (protein)
# chain: MGSSHHHHHHSSGENLYFQGHMSQPFTHDDLYALLQLAGNDATAVQANGDQAVLDRMRQFMTAQLVEKLPQYDVFVDIATIPYSFDVGSWQNKVKTDAAGEVVACTVTWAGAPGVLPGAAAKFGVGAVVNYFSKATPH
# Experiments:
# Assay in all cases: glycan array binding signal (z-score within array); higher = stronger binding
# Conditions in all cases: glycan notation: IUPAC condensed, linker removed
# [1] = target: Fuc(a1-2)Gal(b1-3)GlcNAc(b1-2)Man(a1-3)[Fuc(a1-2)Gal(b1-3)GlcNAc(b1-2)Man(a1-6)]Man(b1-4)GlcNAc(b1-4)[Fuc(a1-6)]GlcNAc
# In short: (§1)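 The binding signal is a Z-score computed within each array and averaged over linkers. Arrays of the same protein sequence at different concentrations or buffers were also averaged together. Data originate from 3228 arrays in the Consortium for Functional Glycomics database, kept only where the protein sequence was available.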
# [2] = target: Fuc(a1-2)Gal(b1-3)GlcNAc(b1-3)[Fuc(a1-2)Gal(b1-3)GlcNAc(b1-6)]GalNAc
# In short: as §1
# [3] = target: Fuc(a1-2)Gal(b1-3)[Fuc(a1-4)]GlcNAc(b1-3)[Gal(b1-4)GlcNAc(b1-6)]Gal(b1-4)Glc
# In short: as §1
# [4] = target: Fuc(a1-2)Gal(b1-4)GlcNAc(b1-3)Gal(b1-4)GlcNAc(b1-2)Man(a1-3)[Fuc(a1-2)Gal(b1-4)GlcNAc(b1-3)Gal(b1-4)GlcNAc(b1-2)Man(a1-6)]Man(b1-4)GlcNAc(b1-4)GlcNAc
# In short: as §1
# [5] = target: Fuc(a1-2)[Gal(a1-3)]Gal(b1-4)GlcNAc
# In short: as §1
# [6] = target: Fuc(a1-2)[Gal(a1-3)]Gal(b1-4)GlcNAc(b1-3)[Fuc(a1-2)[Gal(a1-3)]Gal(b1-4)GlcNAc(b1-6)]GalNAc
# In short: as §1
# [7] = target: Fuc(a1-2)[GalNAc(a1-3)]Gal(b1-3)GlcNAc(b1-6)GalNAc
# In short: as §1
# [8] = target: Fuc(a1-3)[Gal(b1-4)]GlcNAc(b1-3)GalNAc
# In short: as §1
# Fuc(a1-4)GlcNAc = target: Fuc(a1-4)GlcNAc
# In short: as §1
# Fuc(b1-3)GlcNAc = target: Fuc(b1-3)GlcNAc
# In short: as §1
# [9] = target: Gal(a1-3)Gal(b1-4)[Fuc(a1-3)]GlcNAc(b1-2)Man(a1-3)[Gal(a1-3)Gal(b1-4)[Fuc(a1-3)]GlcNAc(b1-2)Man(a1-6)]Man(b1-4)GlcNAc(b1-4)GlcNAc
# In short: as §1
# Gal(a1-4)GlcNAc = target: Gal(a1-4)GlcNAc
# In short: as §1
# [10] = target: Gal(b1-3)GlcNAc(a1-6)Gal(b1-4)GlcNAc
# In short: as §1
# [11] = target: Gal(b1-4)GlcNAc(b1-3)Gal(b1-3)GalNAc
# In short: as §1
# [12] = target: Gal(b1-4)GlcNAc(b1-3)Gal(b1-3)GlcNAc
# In short: as §1
# [13] = target: Gal(b1-4)GlcNAc(b1-3)Gal(b1-4)GlcNAc(b1-2)[Gal(b1-4)GlcNAc(b1-3)Gal(b1-4)GlcNAc(b1-6)]Man(a1-6)[Gal(b1-4)GlcNAc(b1-3)Gal(b1-4)GlcNAc(b1-2)Man(a1-3)]Man(b1-4)GlcNAc(b1-4)GlcNAc
# In short: as §1
# [14] = target: Gal(b1-4)GlcNAc(b1-3)Gal(b1-4)GlcNAc(b1-3)Gal(b1-4)GlcNAc(b1-3)Gal(b1-4)GlcNAc(b1-2)[Gal(b1-4)GlcNAc(b1-3)Gal(b1-4)GlcNAc(b1-3)Gal(b1-4)GlcNAc(b1-3)Gal(b1-4)GlcNAc(b1-6)]Man(a1-6)[Gal(b1-4)GlcNAc(b1-3)Gal(b1-4)GlcNAc(b1-3)Gal(b1-4)GlcNAc(b1-3)Gal(b1-4)GlcNAc(b1-2)Man(a1-3)]Man(b1-4)GlcNAc(b1-4)[Fuc(a1-6)]GlcNAc
# In short: as §1
# [15] = target: Gal(b1-4)GlcNAc(b1-3)Gal(b1-4)GlcNAc(b1-3)Gal(b1-4)GlcNAc(b1-3)Gal(b1-4)GlcNAc(b1-3)Gal(b1-4)GlcNAc(b1-2)Man(a1-3)[Gal(b1-4)GlcNAc(b1-3)Gal(b1-4)GlcNAc(b1-3)Gal(b1-4)GlcNAc(b1-3)Gal(b1-4)GlcNAc(b1-3)Gal(b1-4)GlcNAc(b1-2)Man(a1-6)]Man(b1-4)GlcNAc(b1-4)[Fuc(a1-6)]GlcNAc
# In short: as §1
# [16] = target: Gal3S(b1-3)[Fuc(a1-4)]GlcNAc
# In short: as §1
# Gal3S(b1-4)Glc = target: Gal3S(b1-4)Glc
# In short: as §1
# [17] = target: Gal3S(b1-4)[Fuc(a1-3)]GlcNAc6S
# In short: as §1
# [18] = target: GalNAc(a1-3)GalNAc(b1-3)Gal(a1-4)Gal(b1-4)GlcNAc
# In short: as §1
# Glc(b1-6)Glc = target: Glc(b1-6)Glc
# In short: as §1
# [19] = target: GlcNAc(a1-4)Gal(b1-4)GlcNAc(b1-3)Gal(b1-4)[Fuc(a1-3)]GlcNAc(b1-3)Gal(b1-4)[Fuc(a1-3)]GlcNAc
# In short: as §1
# [20] = target: GlcNAc(b1-2)Man(a1-3)[GlcNAc(b1-2)Man(a1-6)]Man(b1-4)GlcNAc(b1-4)GlcNAc
# In short: as §1
# Kdn(a2-3)Gal(b1-3)GlcNAc = target: Kdn(a2-3)Gal(b1-3)GlcNAc
# In short: as §1
# [21] = target: Man(a1-2)Man(a1-3)[Man(a1-2)Man(a1-6)]Man
# In short: as §1
# [22] = target: Man(a1-2)Man(a1-3)[Man(a1-6)]Man(a1-6)[Man(a1-2)Man(a1-3)]Man(b1-4)GlcNAc(b1-4)GlcNAc
# In short: as §1
# [23] = target: Man(a1-2)Man(a1-6)[Man(a1-3)]Man(a1-6)[Man(a1-2)Man(a1-2)Man(a1-3)]Man
# In short: as §1
# [24] = target: Neu5Ac(a2-3)Gal(b1-3)[GlcNAc(b1-6)]GalNAc
# In short: as §1
binder,measurement,setting,value
B1,glycan array binding signal (z-score),[1],-0.135
same,glycan array binding signal (z-score),[2],-0.166
same,glycan array binding signal (z-score),[3],-0.251
same,glycan array binding signal (z-score),[4],0.245
same,glycan array binding signal (z-score),[5],-0.238
same,glycan array binding signal (z-score),[6],6.98
same,glycan array binding signal (z-score),[7],7.53
same,glycan array binding signal (z-score),[8],0.001
same,glycan array binding signal (z-score),Fuc(a1-4)GlcNAc,2.88
same,glycan array binding signal (z-score),Fuc(b1-3)GlcNAc,1.63
same,glycan array binding signal (z-score),[9],0.053
same,glycan array binding signal (z-score),Gal(a1-4)GlcNAc,-0.101
same,glycan array binding signal (z-score),[10],-0.227
same,glycan array binding signal (z-score),[11],-0.131
same,glycan array binding signal (z-score),[12],-0.143
same,glycan array binding signal (z-score),[13],11.3
same,glycan array binding signal (z-score),[14],-0.198
same,glycan array binding signal (z-score),[15],0.012
same,glycan array binding signal (z-score),[16],0.995
same,glycan array binding signal (z-score),Gal3S(b1-4)Glc,1.52
same,glycan array binding signal (z-score),[17],0.149
same,glycan array binding signal (z-score),[18],-0.055
same,glycan array binding signal (z-score),Glc(b1-6)Glc,0.216
same,glycan array binding signal (z-score),[19],1.79
same,glycan array binding signal (z-score),[20],-0.234
same,glycan array binding signal (z-score),Kdn(a2-3)Gal(b1-3)GlcNAc,-0.201
same,glycan array binding signal (z-score),[21],-0.345
same,glycan array binding signal (z-score),[22],-0.397
same,glycan array binding signal (z-score),[23],-0.2
same,glycan array binding signal (z-score),[24],-0.242
